An excerpt weighted towards active compounds, which were near 9.2% of everything screened.
SMN2 splice enh = enhancers of SMN2 splice variant expression | 2.8% of 210,000 active | HEK293 SMN2-luciferase splicing reporter, luminescence, 30-36 h | Potency, µM (doses to about 46.1 µM), inactives show at the top dose activity change, positive = activation, most hits filed as activators; further: % of control where 0% means no effect; nearly all actives have a fitted effect of over 55% in size
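HEK293 cells carry an SMN2 […]–luciferase reporter in which exon 7 inclusion puts luciferase in frame. Cells were plated 10-12 h before compound addition, then incubated 30-36 h at 37C. ONE-Glo luminescence was read; sodium butyrate at 4.5 mM final served as control.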
NPC1 promoter act = activators of NPC1 promoter; Huh7 NPC1 promoter luciferase reporter, 24 h; Potency, µM (doses to about 9.22 µM), inactives show at the highest dose activation, most hits filed as activators; 2.4% of 320,000 active; AID 485313; further: % of control where 0% means no effect; nearly all actives have a fitted effect of over 60% in size
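Luciferase expression driven by the NPC1 promoter was measured in stably transfected Huh7 cells after a 24 h compound incubation, using a luciferase reagent and a luminescence read.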
ELG1 DNA repair = inhibitors of ELG1-dependent DNA repair in HEK293T cells; HEK293T ELG1-luciferase reporter, luminescence, 16 h; DNA damage induced by 5-fluorouridine; Potency, µM (titrated, usually from 46.1 µM), without a hit: at the highest dose activity change, negative = inhibition, hits mostly inhibitors; 2.3% of 330,000 active; further: on the % scale 0 is the no-effect control and ±100 the full control effect; nearly all actives have a fitted effect of over 55% in size
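Quantitative HTS, concentration-response format. 2,000 cells/well co-treated with 5-fluorouridine and compound, 16 hr in 5% CO2 at 37 °C; ONE-Glo luminescence read after 30 min.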
Rab9 prom act = Rab9 promoter activation; Potency, µM (series often up to 9.22 µM), for the others: at the top dose activation, negative = inhibition, usual class: activators; 2.8% of 320,000 active; Huh7 Rab9 promoter-luciferase reporter, luminescence, 24 h; further: % of control where 0% means no effect; nearly all actives have a fitted effect of over 60% in size
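Stable Rab9-luc Huh7, 1500 cells/well, 2 h settle; cmpd in DMSO, 24 h, 37 °C/5% CO2; luciferase reagent 10 min RT; luminescence.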
FLuc modulator = firefly luciferase modulation, counter-screen for miR-21 project. P08659. purified FLuc, Km substrates, luminescence inhibition. Potency, µM (series often up to 57.5 µM), without a hit: at the highest dose activity change, negative = inhibition, usual class: inhibitors. 6.9% of 360,000 active. AID 588342;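 further: plate controls were vehicle for no effect and reference inhibitor for full effect; nearly all actives have a fitted effect of over 55% in size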
Target sequence (P08659 whole entry, looked up): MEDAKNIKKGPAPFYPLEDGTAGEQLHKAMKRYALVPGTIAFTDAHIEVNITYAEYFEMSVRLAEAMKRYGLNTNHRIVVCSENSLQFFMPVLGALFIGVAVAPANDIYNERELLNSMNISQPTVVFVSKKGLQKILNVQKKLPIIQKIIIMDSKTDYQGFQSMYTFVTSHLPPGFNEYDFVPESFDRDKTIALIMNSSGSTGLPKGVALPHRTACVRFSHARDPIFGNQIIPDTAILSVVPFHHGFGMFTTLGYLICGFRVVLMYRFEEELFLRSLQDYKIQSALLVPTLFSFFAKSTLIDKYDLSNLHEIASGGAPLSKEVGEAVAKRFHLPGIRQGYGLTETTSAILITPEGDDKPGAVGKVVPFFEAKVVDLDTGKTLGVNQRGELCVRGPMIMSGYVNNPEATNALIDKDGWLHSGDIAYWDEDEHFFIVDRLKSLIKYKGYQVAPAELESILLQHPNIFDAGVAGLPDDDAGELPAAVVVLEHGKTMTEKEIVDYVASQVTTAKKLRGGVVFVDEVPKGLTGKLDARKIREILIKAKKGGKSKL
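Purified P. pyralis luciferase (10nM final) with 10uM D-luciferin and 10uM ATP (Km levels) in 50mM Tris acetate pH 7.5, 10mM Mg acetate, 0.01% Tween-20, 0.05% BSA; qHTS 6-point titration, ~60 µM downward; luminescence read.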
ELG1 genotoxic = inducers of genotoxicity in HEK293T ELG1-luciferase cells. HEK293T ELG1-luciferase reporter, luminescence, 16 h. Potency, µM (series often up to 46 µM), for inactives: at the top dose activity change, positive = activation, hits mostly activators. 1.3% of 330,000 active. AID 504466; further: % of control where 0% means no effect; nearly all actives have a fitted effect of over 60% in size
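Screening used a luciferase reporter fused to human ELG1 in HEK293T cells. Luminescence was read on a CCD plate imager after 16 hr exposure and 30 min ONE-Glo incubation.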
An asterisk follows results filed as active; ? = inconclusive; nt = no result given; [ ] = another dose, or the depositor's remark. The call rests on the fitted dose curve; in most records, active means well fitted curve in the direction sought with a large enough effect; inconclusive means small, poorly fitted or top-dose-only effect, or another doubt; inactive means no such curve, though single readings can be large; an effect the other way counts as inactive or inconclusive. Potency means the concentration at half of the fitted maximal effect.

SMILES	SMN2 splice enh	NPC1 promoter act	ELG1 DNA repair	Rab9 prom act	FLuc modulator	ELG1 genotoxic
CCOCCN1CCN(c2c(CC)c(C)nc3cc(-c4cc(OC)cc(OC)c4)nn23)CC1	-60.2%	-7.8%	6.51µM*	0.6%	-6.9%	-6.5%
O=C(NCc1ccco1)c1cc(-c2cccs2)nc2ccccc12	-10.2%	-2.9%	14.6µM*	12.0%	-15.3%	-3.1%
COC(=O)c1ccccc1NC(=O)CSc1nnc(CNS(=O)(=O)c2ccc(C)cc2)n1C	7.0%	1.3%	?	0.2%	-1.7%	-4.0%
Fc1cccc(-c2nnn3c2nc(NC2CCCCC2)c2ccccc23)c1	12.4%	nt	nt	nt	-17.0%	nt
Cc1ccc([N+](=O)[O-])c(C)c1	4.1%	nt	nt	nt	nt	nt
O=C(Nc1ccc2c(c1)nc1n2CCOC1)c1ccccc1	23.0%	2.24µM*	?	3.16µM*	15.1µM*	?
COc1ccc2nc(NNC(=O)c3cc(=O)c4ccccc4o3)sc2c1	nt	16.5%	16.1%	19.9%	2.69µM*	5.9%
O=[N+]([O-])c1cccc(NN=Nc2ccccc2)c1	nt	?	?	?	10.7µM*	?
COc1ccc(OC)c(S(=O)(=O)NC2CCCCNC2=O)c1 (centres undefined)	nt	-1.5%	-11.7%	-11.3%	-4.3%	-3.0%
COc1cc(NC(=O)c2nn(C)c3c2COc2ccccc2-3)cc(OC)c1OC	nt	nt	nt	nt	-0.1%	nt
C=CCn1c(C)cc(C(=O)CSc2nnc(-c3cccc(S(=O)(=O)N(CC)CC)c3)o2)c1C	nt	0.2%	16.4µM*	0.6%	?	-0.8%
COCCn1c(C)cc(/C=C2/SC(=O)N(C(C)C(=O)OC)C2=O)c1C (centres undefined)	nt	1.41µM*	?	1.58µM*	2.39µM*	8.2µM*
COc1ccc(CNC(=O)N[C@@H](CC(C)C)C(=O)O)cc1OC	nt	-0.9%	5.0%	-2.5%	-1.6%	2.3%
O=C(Nc1ccc(Br)cc1Cl)c1ccc2c(=O)n3c(nc2c1)CCC3	nt	3.55µM*	?	3.55µM*	21.3µM*	6.51µM*
N/C(=N\OC(=O)C1CCCCC1)c1cccc([N+](=O)[O-])c1	9.5%	11.1%	?	23.8%	10.7µM*	?
O=S(=O)(Nc1ccc2c(c1)OCCO2)c1cccs1	1.2%	1.6%	?	4.5%	?	7.31µM*
O=[N+]([O-])c1ccc(O)c(Nc2ncnc3ccccc23)c1	nt	?	8.8%	13.8%	0.536µM*	1.5%
Clc1ccc(-c2nc3ccccn3c2Nc2ccc3c(c2)OCCO3)s1	5.1%	nt	nt	nt	?	nt
CCOC(=O)N/C(N)=N/c1nc2ccccc2s1	11.2µM*	1.58µM*	?	3.16µM*	5.36µM*	4.11µM*
CN(CC(=O)Nc1ccc(F)cc1)C(=O)c1ccc(OCc2ccccc2)cc1	nt	0.4%	13.1%	0.3%	-6.5%	0.0%
Cc1cc(F)ccc1NC(=O)c1cc(S(=O)(=O)N2CCc3ccccc32)cn1C	nt	-0.9%	?	2.0%	0.0%	8.8%
COc1ccc(C(=O)Nc2nc(CC(=O)NCc3ccc(F)cc3)cs2)cc1	nt	24.5%	?	?	?	-8.9%
O=C(c1csnn1)N1CCC2(CCCN(c3ccc(-c4ccccc4)cc3)C2)CC1	17.8µM*	nt	nt	nt	nt	nt
Cc1ccc(S(=O)(=O)N(Cc2cccc(F)c2)C(=O)N2CCN(C)CC2)cc1	nt	0.1%	20.5%	-8.8%	6.3%	1.5%
CCOC(=O)Cn1c(=O)oc2cc(S(=O)(=O)Nc3cc(OC)cc(OC)c3)ccc21	0.1%	nt	nt	nt	-8.1%	nt
SMILES	SMN2 splice enh	NPC1 promoter act	ELG1 DNA repair	Rab9 prom act	FLuc modulator	ELG1 genotoxic
O=C(COc1ccc(Cl)cc1Cl)N1CCCCCC1	-3.0%	4.6%	?	4.7%	?	12.9%
CCOc1ccc(C(=O)/C=C/c2cn(CC(O)CN3CCc4ccccc43)c3ccccc23)cc1 (centres undefined)	-10.2%	nt	nt	nt	-3.9%	nt
COc1cc(OC)c(NC(=O)C2CCN(S(=O)(=O)c3ccc4c(c3)oc(=O)n4C)CC2)cc1Cl	-2.5%	nt	nt	nt	-6.3%	nt
COc1ccc(OC)c(NC(=O)c2ccc(Cl)cc2)c1	-1.6%	1.2%	4.6%	2.8%	?	1.7%
Cc1ccn2cc(C(=O)Nc3ccc4c(c3)OCCO4)nc2c1	?	1.41µM*	?	1µM*	1.9µM*	5.8µM*
CCc1ccccc1NC(=O)CSc1nnc(COc2ccccc2Cl)o1	-10.0%	nt	nt	nt	16.9µM*	nt
O=C(Oc1ccc(C(=S)N2CCC(O)CC2)cc1)c1ccc(Cl)cc1	3.2%	-2.0%	10.9%	3.8%	5.36µM*	-0.1%
O=c1c2ccccc2nc(COc2ccccc2)n1/N=C/c1ccc(O)cc1O	nt	-3.1%	?	-2.8%	16.9µM*	-2.9%
CCOC(=O)NNC(=O)CCn1c2c(c3ccccc31)CCCC2	nt	8.1%	18.3µM*	0.4%	-8.8%	-10.1%
O=[N+]([O-])c1ccc(O)c(Nc2ncnc3ccc(Br)cc23)c1	nt	0.9%	13µM*	-2.0%	?	-12.4%
COc1cc(/C=C2\SC(=S)N(NC(=O)c3ccccc3O)C2=O)ccc1O	nt	-2.1%	18.2%	-3.8%[1.84 µM]	16.9µM*	4.4%
CCc1ccc(CNc2ccc3c(c2)ncn3CC)cc1	nt	2.51µM*	?	2.51µM*	10.7µM*	?
O=c1[nH]c(-c2ccc(Cl)cc2)nc(=S)[nH]1	nt	-1.1%	9.5%	-0.6%	?	0.3%
CC(Oc1ccccc1)C(=O)NC1=NCCS1 (centres undefined)	14.1µM*	?	?	3.16µM*	15.1µM*	?
Cc1nc2ccccc2c(=O)n1N(c1ccccc1)c1ccccc1	6.5%	-3.0%	-2.3%	-8.8%	-1.0%	4.6%
Cc1ccc(N(CC(=O)NCc2ccccc2)C(=O)c2csnn2)cc1	nt	8.8%	?	7.6%	3.0%	?
CC(=O)c1ccc(N2CCN(c3nc4ccccc4c4nc(-c5cccc(C)c5)nn34)CC2)cc1	9.2%	nt	nt	nt	-1.1%	nt
CC(=O)Nc1sc(N/N=C\c2ccccc2Cl)nc1-c1cccs1	-20.4%	3.8%	?	13.1%	-17.8%	?
CCN(CC)C(=O)CCNS(=O)(=O)c1ccc(C)cc1	-21.4%	1.0%	-7.6%	-5.0%	2.7%	0.1%
CCOC(=O)C(C)N1C(=O)S/C(=C/c2cc(C)n(-c3ccccn3)c2C)C1=O (centres undefined)	29.3%	2.51µM*	?	2.24µM*	8.49µM*	?

Source: PubChem (National Center for Advancing Translational Sciences (NCATS))
